This is a sample that favours compounds with a hit; in the whole collection about 5% have one here.
AI-2 QS mod = Vibrio harveyi AI-2 quorum sensing modulators, primary screen, JMH597 strain, luminescence/OD600 ratio; Vibrio harveyi JMH597 AI-2 luminescence/OD600 ratio, 9 h; active compounds read low; strain lacks LuxN and CqsS sensors; 0 = neutral-control median; activity change, % at 7.5 µM; hit rate 0.4% among 300,000; AID 2094, 2009; in the data active = activity change below about -75%, passing the limit was not always enough; inconclusive = no clear call, values can overlap the other calls;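 note: luminescence divided by OD600 gain over 9 h not by final OD600 alone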
PREPL inhibitor = PREPL enzyme inhibitors, primary screen, biochemical, fluorescence polarization; recombinant PREPL, fluorescence polarization activity-based probe; hit rate 0.68% among 320,000; inhibition, % at 5.96 µM; in the data active = inhibition above about 43%;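 note: 0% = enzyme with DMSO and 100% = wells lacking enzyme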
Target sequence (Q4J6C6 whole entry, looked up): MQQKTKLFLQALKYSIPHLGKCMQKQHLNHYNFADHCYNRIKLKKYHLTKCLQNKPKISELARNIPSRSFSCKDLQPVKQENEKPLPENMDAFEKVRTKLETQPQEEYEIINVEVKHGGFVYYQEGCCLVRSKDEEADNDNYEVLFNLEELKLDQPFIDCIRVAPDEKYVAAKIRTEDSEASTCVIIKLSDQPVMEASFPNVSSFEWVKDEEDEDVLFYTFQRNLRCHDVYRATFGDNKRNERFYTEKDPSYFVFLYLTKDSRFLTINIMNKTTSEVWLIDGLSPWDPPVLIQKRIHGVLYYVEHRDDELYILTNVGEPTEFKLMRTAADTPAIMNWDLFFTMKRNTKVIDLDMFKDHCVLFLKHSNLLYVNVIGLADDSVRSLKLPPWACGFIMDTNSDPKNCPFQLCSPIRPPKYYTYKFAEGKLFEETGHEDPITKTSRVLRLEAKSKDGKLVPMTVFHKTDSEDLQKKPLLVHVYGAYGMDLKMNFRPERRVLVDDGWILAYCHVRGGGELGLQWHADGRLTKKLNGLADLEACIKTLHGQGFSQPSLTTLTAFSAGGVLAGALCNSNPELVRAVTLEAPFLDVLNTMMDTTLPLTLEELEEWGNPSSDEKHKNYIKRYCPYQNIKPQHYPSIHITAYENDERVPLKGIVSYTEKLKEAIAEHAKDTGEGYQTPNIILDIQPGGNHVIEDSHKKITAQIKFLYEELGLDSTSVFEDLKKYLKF
ALR H2O2 inh = inhibitors of human ALR sulfhydryl oxidase, primary screen, biochemical, H2O2 detection, HRP-luminol luminescence, single point | FAD-linked sulfhydryl oxidase ALR (Homo sapiens), P55789 | hit rate 3.8% among 290,000 | purified ALR, DTT oxidation | inhibition, % (test concentration not listed) | AID 485317, 2010;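 active = mean replicate inhibition above about 79%, with every replicate also reaching it, limit read from the data; inconclusive = only one of the two criteria met; inactive = mean below limit and not every replicate reaching it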
CHT block = inhibitors of human choline transporter CHT. CHT-expressing cells, membrane potential dye, choline response; active compounds read low. High affinity choline transporter 1 (Homo sapiens), Q9GZV3. hit rate 0.86% among 310,000. B-score at 10 µM;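 active = B-score over 3 SD under the library average, and starting fluorescence ratio not unusually high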;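 note: choline stimulus applied at its EC90 after an EC20 pre-addition; B-score computed on integrated fluorescence ratio after choline addition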
CHT PAM = CHT positive allosteric modulators, primary screen, cell-based, membrane potential dye, choline EC20. hit rate 0.49% among 310,000. B-score at 10 µM. AID 488977, 2010. CHT-expressing cells; active compounds read high; LV-AA mutant CHT in HEK293 cells;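 active = initial fluorescence not abnormally high and integrated response B-score, plate-corrected, over 3 SD above library mean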
Numbers without * were called inactive; i = inactive; ? = inconclusive; · = not tested or not shown.

SMILES	AI-2 QS mod	PREPL inhibitor	ALR H2O2 inh	CHT block	CHT PAM
CCOC(=O)C1=NN(C(=O)Cc2ccccc2)C(O)(C(C)(C)C)C1 (centres undefined)	11.8	-1.6	3.1	i	i
COc1ccc(NC(=O)CCOc2ccccc2F)cc1S(=O)(=O)N1CCCCC1	·	19.3	-4.5	·	·
Cc1ccc(NC(=O)Nc2cccs2)nc1	11.4	-13.3	98.4*	i	i
N=C1/C(=C/c2ccco2)C(=O)N=C2SC(CC(=O)N3CCCC3)=NN12	17.9	-5.5	10.0	i	i
Cc1ccc2nc(-c3ccc(O)c(O)c3)cn2c1	9.7	0.6	98.8*	i	i
Cc1sc2c(=O)n3c(nc2c1C(=O)NC1CCCCC1)CCCCC3	32.3	-5.8	11.8	i	i
CCCCNC(=O)c1sc(=S)n2c1[nH]c(=O)c1ccc(C(=O)NCCc3ccc(OC)c(OC)c3)cc12	-1.0	41.4	18.1	i	i
C=CCn1c(-c2cccc([N+](=O)[O-])c2)n[nH]c1=S	19.8	9.0	96.2*	i	i
O=C(NNC(=O)c1cccs1)c1ccc(Br)o1	·	0.9	95.8*	i	i
COCCn1c(=NC(=O)CCS(=O)(=O)c2ccccc2)sc2cc(F)ccc21	4.0	-1.2	6.7	i	i
CCC(C)Nc1nc2c(c(=O)n(C)c(=O)n2C)n1Cc1cccc(C)c1 (centres undefined)	26.5	23.5	97.4*	i	i
O=C(CNC(=O)c1cccs1)OCc1ccc(Cl)cc1	-79.1*	-10.4	-14.7	i	i
O=S(=O)(Nc1ccc(Nc2ccccc2)cc1)c1ccc(F)cc1	-94.8*	4.2	98.0*	i	i
COc1ccc(C(CNC(=O)Nc2cccc(C)c2)N2CCN(C)CC2)cc1 (centres undefined)	32.4	9.1	-8.0	i	i
COc1ccc(CN(C)C(=O)c2ccc(NS(=O)(=O)c3ccc(C)c([N+](=O)[O-])c3)cc2)c(OC)c1OC	25.5	14.4	7.0	i	i
CC1(C)CCc2cc(CN3CCN(c4ccccn4)CC3)ccc2O1	17.6	-0.8	0.9	i	i
O=C(CSc1nc2ccccc2[nH]1)N=Nc1c(O)[nH]c2ccccc12	26.9	-0.8	96.5*	i	i
Cc1ccc(-n2c(SCC(=O)N3Cc4ccccc4CC3C(=O)O)nnc2-c2cccnc2)c(C)c1 (centres undefined)	6.7	1.8	-20.1	i	i
COCCCn1c(C(=O)N2CC(C)OC(C)C2)cc2c(=O)n3ccccc3nc21 (centres undefined)	12.2	6.2	-1.9	i	i
CCc1ccccc1N(CC(=O)NC1CCCCC1)C(=O)CCCC(=O)Nc1ccccn1	4.7	8.9	·	i	i
CC(=N\NC(=O)c1ccc([N+](=O)[O-])cc1)/C(=N/O)C(=O)Nc1ccccc1	17.0	6.0	-19.7	i	i
C=CCN1C(=O)c2ccc(C(=O)N3CCN(S(=O)(=O)c4cccc(F)c4)CC3)cc2C1=O	2.5	3.9	-4.7	i	i
Cc1csc(NC(=O)CN2C(=O)c3ccccc3S2(=O)=O)n1	-2.7	0.9	-0.9	i	i
COc1ccc(-c2ncccc2O)cc1	36.6	0.0	20.8	i	i
C/C(=N/Nc1ccccc1C(=O)O)c1cccs1	20.9	3.6	94.5*	i	i
SMILES	AI-2 QS mod	PREPL inhibitor	ALR H2O2 inh	CHT block	CHT PAM
COc1ccc(CN2CCN(Cc3c[nH]c4ccccc34)CC2CCO)c(F)c1 (centres undefined)	-10.5	7.8	0.0	i	i
Cc1cc(NC(=O)c2ccc([N+](=O)[O-])o2)ccc1NC(=O)c1ccco1	-94.0*	·	·	·	·
CCOC(=O)[C@@H]1[C@H]2COc3ccccc3[C@@H]2N2C(=O)N(c3ccccc3)C(=O)[C@]12C	36.7	-53.4	7.8	i	i
O=C(COC(=O)c1ccc(Br)o1)Nc1ncc([N+](=O)[O-])s1	·	14.1	96.5*	·	·
COc1cc(OC)cc(C(=O)NNC(=O)c2cc3c(s2)CCCC3)c1	-20.0	-14.9	-15.2	i	i
CCOC(=O)N1CCN(C(=O)CSCC(=O)Nc2nc(-c3ccc(C)cc3)cs2)CC1	42.8	-18.0	99.0*	i	i
Cc1nc(-c2ccc(NC(=O)C3CC3)cc2)cs1	28.7	-2.4	66.9	i	i
CC(=O)Nc1ccc(NC(=O)CSc2nnnn2-c2ccc(F)cc2)cc1	35.4	4.2	98.3*	i	i
C/C=C/Cn1c(Br)nc2c1c(=O)n(C)c(=O)n2C	-3.4	1.8	-0.6	i	i
Cc1onc(-c2ccccc2Cl)c1C(=O)Nc1cccc2cccnc12	-11.0	-5.8	0.1	i	i
O=C(O)c1c2c(nc3ccccc13)/C(=C/c1ccc(O)cc1)CCC2	22.9	6.6	99.9*	i	i
Fc1ccc(NC(=S)NC23CN4CN(CN(C4)C2)C3)cc1	-0.2	7.0	-1.1	i	i
CCOC(=O)Cn1nnc(-c2ccccc2)n1	-0.2	-6.1	2.0	i	i
CCOc1cccc(/C=N/NC(=O)CC2C(=O)NN=C2C)c1O (centres undefined)	8.9	-5.1	98.2*	i	i
COC(=O)c1ccc(N2C(=O)CC(SCC(=O)Nc3ccc(OC)cc3)C2=O)cc1 (centres undefined)	11.8	-9.3	·	i	i
CC(C)CCN1CCN(Cc2cc(F)ccc2-n2cccn2)CC1CCO (centres undefined)	16.9	-0.8	-0.1	i	i
COC(=O)C1CCCCN1C(=O)c1cc(COc2cccc3cccnc23)on1 (centres undefined)	30.3	0.8	-9.6	i	i
COc1cc(NC(=O)CSc2ccc(-c3ccco3)nn2)cc(OC)c1	-1.9	-16.8	98.2*	i	i
CCN(CC)S(=O)(=O)c1ccc(N2CC(C(=O)N3Cc4ccccc4CC3C(N)=O)CC2=O)cc1 (centres undefined)	·	6.4	5.6	·	·
CN(C)S(=O)(=O)c1ccc(C(=O)Nc2nnc(SCC(=O)NCC3CCCO3)s2)cc1 (centres undefined)	27.2	6.1	94.2*	i	i
CC1CCc2[nH]c3ccc(C(=O)N(C)CC(=O)Nc4ccccc4C(F)(F)F)cc3c2C1 (centres undefined)	13.9	0.1	-4.9	i	i
COc1ccc(OC)c(NC(=O)COC(=O)CCNc2ccccc2OC)c1	·	24.4	98.1*	·	·
Cc1ccc(-c2csc(NC(=O)CSc3nc4ccccc4c(=O)n3CCCN(C)C)n2)cc1	4.3	-140.6	99.0*	i	i
CCCCC1(C)OC(=O)C(=Cc2ccc(-c3ccc(Cl)c(C(=O)O)c3)o2)C(=O)O1 (centres undefined)	30.2	8.3	98.1*	i	i
Cc1cc(N2CCOCC2)nc2ccc(NC(=O)CCC(=O)N3CCN(c4ccccc4F)CC3)cc12	19.6	32.7	-2.2	i	i
CCOC(=O)N1CCC(NC(=O)C2CCCN(Cc3nc(-c4ccc(CC)cc4)oc3C)C2)CC1 (centres undefined)	18.9	18.7	-0.6	i	i
